Measured values as given in PubChem BioAssay.
Calls of active or inactive are those of the source.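 How the source made its calls, unless noted: active means visual image review flags a hit and inhibition of aggregation exceeds 20%; inconclusive means visual hit but inhibition at or below 20%; inactive means no hit on visual image review.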

Key:
[1] = inhibitors of TNFa-induced NFkB p65 translocation, primary screen, imaging, HUVEC, MLSMR starter and 10KST1 sets (AID 438;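 active means inhibition above 20% together with a positive visual image hit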;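 further: compound added about 3h40 before a 20 min TNFalpha stimulation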;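 on inhibition: signal is the nuclear over cytoplasmic p65 intensity ratio per well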); conditions: HUVEC TNFa-induced p65 nuclear translocation; cell count: measured here: nuclei count (cytotoxicity indicator), at 2.08 µM; inhibition: at 2 µM, stronger effect = higher value, 0% TNFa-plus-vehicle, 100% no-TNFa wells
[2] = inhibitors of mutant huntingtin aggregation, primary screen, imaging, exon1htt(103Q)mCFP cells, high-content imaging (AID 483); conditions: exon1htt(103Q)mCFP cell line, aggregate imaging, at 2 µM; inhibition of aggregation: stronger effect = higher value; nuclei count: measured here: cell count, toxicity;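 further: compound exposure lasted 3 days before fixation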;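 on nuclei count: percent of the per-plate median nuclei count of sample wells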
[3] = inhibitors of E-selectin induction by TNFa, primary screen, imaging, HUVEC, immunofluorescence, MLSMR starter and 10KST1 sets (AID 487;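 active means visually confirmed hit in the image check and inhibition above 20%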;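 on inhibition: signal is fraction of cell area covered by stained E-selectin grains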;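 on nuclei count: 100% = median nuclei count of all wells on the same plate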); conditions: HUVEC TNFalpha-induced E-selectin immunofluorescence imaging, at 2 µM; inhibition: stronger effect = higher value; nuclei count: measured here: cell number, toxicity
[4] = molecular target: Voltage-gated potassium channel subunit beta-2 (Rattus norvegicus) (UniProt P62483); experiment: KvBeta enzyme negative modulators, primary screen, biochemical, NADPH fluorescence (AID 622;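 active means fluorescence slope higher than the sample average by over 3 SD, cut at about -0.22 in these data, passing the limit was not always enough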;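 further: slope of raw intensity against log time taken from 70 to 1610 s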); conditions: recombinant KvBeta, 4-cyanobenzaldehyde reduction, at 10 µM, stronger effect = higher value
Chain of Voltage-gated potassium channel subunit beta-2 (Rattus norvegicus) (P62483 whole entry, looked up): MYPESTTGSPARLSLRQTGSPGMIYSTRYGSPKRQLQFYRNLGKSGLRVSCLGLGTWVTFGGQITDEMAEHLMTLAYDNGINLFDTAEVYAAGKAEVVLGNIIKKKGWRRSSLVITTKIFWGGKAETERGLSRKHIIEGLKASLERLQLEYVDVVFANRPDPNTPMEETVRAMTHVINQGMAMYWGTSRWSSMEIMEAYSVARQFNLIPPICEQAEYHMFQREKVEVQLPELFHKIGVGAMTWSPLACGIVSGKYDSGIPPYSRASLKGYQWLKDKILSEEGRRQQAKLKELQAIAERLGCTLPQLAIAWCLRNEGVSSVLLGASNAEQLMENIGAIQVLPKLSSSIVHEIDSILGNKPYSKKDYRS

[5] = molecular target: Voltage-gated potassium channel subunit beta-2 (Rattus norvegicus) (UniProt P62483); experiment: KvBeta positive modulators, primary screen, biochemical, NADPH fluorescence (AID 623;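 active means NADPH fluorescence slope more negative than the mean of all samples by about 3 SD, 99.7% confidence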;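 further: fluorescence intensity change per second fitted from 20 to 320 s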); conditions: Recombinant KvBeta, NADPH fluorescence decrease slope, 10 min; at 10 µM; stronger effect = lower value
[6] = molecular target: Alpha-2C adrenergic receptor (Homo sapiens) (UniProt P18825); experiment: modulators of alpha2C/GIRK thallium flux, primary screen, cell-based, HEK293 alpha2C/GIRK1/2 (AID 624;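 active means fluorescence slope after compound addition differing from the mean of all screened samples at 99.7% confidence, in either direction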;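 further: slope of fluorescence ratio to pre-addition baseline per second over 15 to 24 s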); conditions: thallium flux BTC fluorescence, at 10 µM, actives lie on both sides
Chain of Alpha-2C adrenergic receptor (Homo sapiens) (P18825 whole entry, looked up): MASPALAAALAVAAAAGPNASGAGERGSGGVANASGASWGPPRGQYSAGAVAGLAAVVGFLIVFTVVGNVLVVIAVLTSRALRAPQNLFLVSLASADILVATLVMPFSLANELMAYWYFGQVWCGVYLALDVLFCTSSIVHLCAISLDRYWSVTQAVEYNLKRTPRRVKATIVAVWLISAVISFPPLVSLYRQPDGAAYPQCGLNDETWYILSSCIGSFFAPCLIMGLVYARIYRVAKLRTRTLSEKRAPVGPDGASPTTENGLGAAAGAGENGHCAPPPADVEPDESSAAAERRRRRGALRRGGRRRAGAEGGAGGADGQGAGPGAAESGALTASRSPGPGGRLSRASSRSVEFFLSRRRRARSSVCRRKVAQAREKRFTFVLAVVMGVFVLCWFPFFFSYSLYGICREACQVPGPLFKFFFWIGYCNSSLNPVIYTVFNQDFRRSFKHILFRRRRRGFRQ

[7] = inhibitors of Sendai virus-induced IRF3 signaling, primary screen, TLR/RLR signaling modifier project, cell-based, Sendai virus stimulus, luciferase, 10K MLSCN set (AID 602276;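 active means inhibition at or above 50% at 10 µM; inactive means inhibition below 50%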;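 further: firefly luciferase from ISG56 promoter only with Renilla not read in this screen; 0% = Sendai virus plus DMSO and 100% = medium plus DMSO without virus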); conditions: HEK293 RL24 IRF3 luciferase reporter, at 10 µM, stronger effect = higher value
[8] = inhibitors of poly I:C-induced TLR3 signaling, primary screen, cell-based, poly I:C stimulus, luciferase, 10K MLSCN set (AID 602277;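 active means inhibition of the reporter signal at or above 50%; inactive means inhibition below 50%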); conditions: HEK293-TLR3 RL24 IRF3 luciferase reporter, at 10 µM, stronger effect = higher value

| SMILES | cell count [1] | inhibition [1] | inhibition of aggregation [2] | nuclei count [2] | inhibition [3] | nuclei count [3] | fluorescence slope [4] | NADPH fluorescence slope [5] | slope [6] | inhibition [7] | inhibition [8] |
| --- | --- | --- | --- | --- | --- | --- | --- | --- | --- | --- | --- |
| CC1CCN(C(=O)CSc2nc3c(cnn3-c3ccccc3)c(=O)[nH]2)CC1 | 472 | 2.3% (inactive) | -5.6% (inactive) | 102% | 14.9% (inactive) | 79.5% | -0.582 (inactive) | -2.5e-05 (inactive) | 0.00596 (inactive) | 10.9% (inactive) | 28.1% (inactive) |
| COCCn1c(C23CC4CC(CC(C4)C2)C3)n[nH]c1=S | 866 | 3.6% (inactive) | -13.1% (inactive) | 106% | -91.1% (inactive) | 129% | -0.44 (inactive) | -2.3e-05 (inactive) | 0.00347 (inactive) | 14.6% (inactive) | 42.9% (inactive) |
| O=C(Nc1ccccc1-c1ccccc1)NC1CCN(CC(=O)N2CCOCC2)CC1 | 537 | -39.8% (inactive) | -5% (inactive) | 113% | -63.8% (inactive) | 109% | -0.433 (inactive) | -7.3e-05 (inactive) | 0.00795 (inactive) | 9.32% (inactive) | 27.5% (inactive) |
| CCN(CC)CCCNC(=O)c1cn(C)c2ccc(S(=O)(=O)N(C)C)cc2c1=O | 559 | -2.8% (inactive) | -53.9% (inactive) | 73.6% | 69.2% (active) | 98.9% | -0.587 (inactive) | -3.7e-05 (inactive) | 0.00615 (inactive) | 7.25% (inactive) | 33.2% (inactive) |
| C#CCN1C(=O)C(O)(CC(=O)c2cc(OC)ccc2OC)c2ccccc21 (stereo not drawn) | 841 | -2.9% (inactive) | 1.3% (inactive) | 97.5% | -183% (inactive) | 124% | -0.411 (inactive) | -3.9e-05 (inactive) | 0.00497 (inactive) | 17.5% (inactive) | 20% (inactive) |
| CCCS(=O)(=O)N1CCCC(C(=O)NC(C)c2ccc3c(c2)OCCO3)C1 (stereo not drawn) | 719 | -10.9% (inactive) | 0.2% (inactive) | 101% | -26.6% (inactive) | 100% | -0.475 (inactive) | 1.2e-05 (inactive) | 0.00535 (inactive) | 9.72% (inactive) | 13.6% (inactive) |
| CCN(CC)CCOc1cccc(C(C)C)c1 | 657 | -5.3% (inactive) | -2.7% (inactive) | 104% | 1.1% (inactive) | 76.3% | -0.393 (inactive) | -7.6e-05 (inactive) | 0.00629 (inactive) | 6.62% (inactive) | 13.5% (inactive) |
| CN1CCc2c(sc3c2c(=O)n(-c2ccccc2)c2nnc(SCc4ccc(F)cc4)n32)C1 | 375 | 2.1% (inactive) | 9.2% (inactive) | 73.7% | -45% (inactive) | 210% | -0.608 (inactive) | -5.9e-06 (inactive) | 0.00622 (inactive) | 4.98% (inactive) | -12.6% (inactive) |
| CN(Cc1ccccc1)Cc1nc2c(c(=O)n(C)c(=O)n2C)n1Cc1ccc(Cl)cc1 | 346 | -7.7% (inactive) | 22.2% (inactive) | 72.4% | -32.1% (inactive) | 161% | -0.612 (inactive) | -1.8e-05 (inactive) | 0.00317 (inactive) | -1.93% (inactive) | 2.58% (inactive) |
| CCOC(=O)c1ccc(NC(=O)CCc2c(C)nc3ncnn3c2C)cc1 | 402 | 1.9% (inactive) | -19.7% (inactive) | 107% | -138% (inactive) | 116% | -0.508 (inactive) | 6.6e-06 (inactive) | 0.00565 (inactive) | -2.81% (inactive) | 7.84% (inactive) |
| CCCS(=O)(=O)N1CCC(C(=O)NCCN2CCCC2)CC1 | 201 | -6.8% (inactive) | 12.3% (inactive) | 104% | 30.3% (inactive) | 70.1% | -0.405 (inactive) | -3.3e-05 (inactive) | 0.00665 (inactive) | 13.8% (inactive) | 19.2% (inactive) |
| O=C(NCc1cccnc1)c1ccccn1 | 354 | -11% (inactive) | -7.8% (inactive) | 113% | -18.1% (inactive) | 108% | -0.466 (inactive) | -4.5e-06 (inactive) | 0.00661 (inactive) | 3.99% (inactive) | -3.56% (inactive) |
| C=CCn1c(=O)n(CCOC)c(=O)c2sc3ccccc3c21 | 733 | -3.4% (inactive) | -12% (inactive) | 87.6% | -34% (inactive) | 102% | -0.566 (inactive) | -3.7e-05 (inactive) | 0.00805 (inactive) | -6.44% (inactive) | 51% (active) |
| c1ccc(Oc2ccc(-n3cnnn3)cc2)cc1 | 254 | 1.5% (inactive) | -1.2% (inactive) | 66% | -14% (inactive) | 106% | -0.391 (inactive) | 9.8e-07 (inactive) | 0.00429 (inactive) | -11.3% (inactive) | 0.336% (inactive) |
| Cc1nc2sc(C(c3ccccc3)N3CCN(c4ccccc4F)CC3)c(O)n2n1 (stereo not drawn) | 305 | -1% (inactive) | -6.7% (inactive) | 83.6% | 8.6% (inactive) | 91.8% | -0.437 (inactive) | 0.000106 (inactive) | 0.00618 (inactive) | 5.03% (inactive) | 5.62% (inactive) |
| COc1ccc(-c2nc(CSCC(=O)N3CCN(c4cccc(C)c4)C(C)C3)c(C)o2)cc1OC (stereo not drawn) | 549 | 2.3% (inactive) | 11.5% (inactive) | 92.1% | 5.7% (inactive) | 83.2% | -0.429 (inactive) | -5.4e-05 (inactive) | 0.00539 (inactive) | 4.11% (inactive) | 8.34% (inactive) |
| COc1ccc(C2CC(c3ccccc3)Nc3nc(NC(=O)c4cccs4)nn32)cc1 (stereo not drawn) | 413 | 1.4% (inactive) | -6.8% (inactive) | 102% | -156% (inactive) | 112% | -0.372 (inactive) | -7.5e-05 (inactive) | 0.00554 (inactive) | 18.4% (inactive) | 25.3% (inactive) |
| COC(=O)c1[nH]c2ccc(C)cc2c1NC(=O)CN1CCCc2ccccc21 | 408 | 3.1% (inactive) | 21.6% (inactive) | 83.4% | -29.9% (inactive) | 106% | -0.39 (inactive) | -4.8e-05 (inactive) | 0.00333 (inactive) | 21.5% (inactive) | 12% (inactive) |
| Cc1ccc(C2c3sc(=O)[nH]c3SC3C(=O)NC(=O)C32)cc1 (stereo not drawn) | 401 | 6.1% (inactive) | 11.3% (inactive) | 88.3% | -18% (inactive) | 99.5% | -0.558 (inactive) | -2.2e-05 (inactive) | 0.00486 (inactive) | 1.16% (inactive) | 58.9% (active) |
| N#C/C(=C(/O)COC(=O)CCC1CCCCC1)c1nc2ccccc2[nH]1 | 317 | -3.4% (inactive) | -9.2% (inactive) | 120% | -3.3% (inactive) | 113% | -0.595 (inactive) | -3.2e-05 (inactive) | 0.0028 (inactive) | 16.8% (inactive) | 24.8% (inactive) |
| Cc1cccc(C(OC(=O)c2ccco2)C(=O)NCc2ccccc2)n1 (stereo not drawn) | 724 | -15.3% (inactive) | -7.2% (inactive) | 104% | -79.6% (inactive) | 106% | -0.478 (inactive) | -1.3e-05 (inactive) | 0.00475 (inactive) | -5.03% (inactive) | 21.1% (inactive) |
| Cn1cc(-c2nc3ccccc3[nH]2)c2ccccc21 | 250 | 2.1% (inactive) | 33.7% (inactive) | 82.6% | 55.1% (inactive) | 83.3% | -0.416 (inactive) | -6e-05 (inactive) | 0.00369 (inactive) | -9.53% (inactive) | -51.2% (inactive) |
| C=CCSC1=C(C#N)C(c2ccccc2Cl)CC(=O)N1 (stereo not drawn) | 407 | -6.5% (inactive) | 28.2% (inactive) | 74.3% | -59% (inactive) | 171% | -0.561 (inactive) | 5.8e-06 (inactive) | 0.0048 (inactive) | 25.7% (inactive) | 14.1% (inactive) |
| CCN(CC)CCNC(=O)CCn1c(=S)[nH]c2cc3c(cc2c1=O)OCO3 | 380 | -3% (inactive) | -16.9% (inactive) | 99.9% | 7.2% (inactive) | 114% | -0.501 (inactive) | -2.4e-05 (inactive) | 0.00645 (inactive) | -5.94% (inactive) | 28.2% (inactive) |
| CN(CC(=O)NCCC1=CCCCC1)S(=O)(=O)c1ccc2c(c1)CCC(=O)N2 | 603 | 16.1% (inactive) | 19% (inactive) | 111% | -110% (inactive) | 141% | -0.505 (inactive) | 1.1e-05 (inactive) | 0.00584 (inactive) | -4.9% (inactive) | 16.8% (inactive) |
| CSc1ccc(Cn2nnc(C(=O)NCc3ccccc3)c2N)cc1 | 570 | -2.3% (inactive) | 17.3% (inactive) | 100% | -74.8% (inactive) | 134% | -0.478 (inactive) | -2e-05 (inactive) | 0.00597 (inactive) | 5.71% (inactive) | 12.9% (inactive) |
| Cc1nnc(NC(=O)c2ccco2)s1 | 697 | 1.3% (inactive) | -21.8% (inactive) | 107% | -34.3% (inactive) | 110% | -0.521 (inactive) | -3.3e-05 (inactive) | 0.00691 (inactive) | 3.15% (inactive) | 14.4% (inactive) |
| CCCCNC(=O)CSc1nc2ccc(N3CCOCC3)cc2c(=O)n1CCc1ccccc1 | 533 | -0.8% (inactive) | 28.7% (active) | 48.9% | -18.8% (inactive) | 110% | -0.565 (inactive) | -1.2e-05 (inactive) | 0.00671 (inactive) | 2.7% (inactive) | 10.3% (inactive) |
